As usually defined, the inhibition is the change of the read-out against control, counted positive when it falls.

Drawing on PubChem BioAssay, this text covers growth inhibition, inhibition and outcome for 3 compounds.

Test [1] is described as follows: antimalarial activity against Dd2 strain (AID 2302;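 active means growth inhibition above 50% at the single 2 µM test dose, taken to imply half-maximal potency below 2 µM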;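 further: 0% = DMSO untreated growth and 100% = chloroquine plus artemisinin killed control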). To be noted: P. falciparum Dd2 in RBCs, LDH growth readout, 72 h; at 2 µM; active compounds read high.
Test [2] can be described thus: human hepatoma cell viability loss – ATP luminescence, cytotoxicity control for P. falciparum antimalarial project, primary screen (AID 2303;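 active means inhibition above 50%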;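 further: 0% = DMSO wells and 100% = digitonin-killed cells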). The conditions noted are these: HepG2 viability, 24-48 h, at 10 µM, active compounds read high.
The target in test [3] is L-lactate dehydrogenase (Plasmodium falciparum (isolate CDC / Honduras)) (UniProt Q27743). In words: PfLDH activity inhibition – cell lysate, 3D7 strain, counter-screen for P. falciparum growth inhibition project (AID 2304).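 Further: 0% = vehicle and 100% = reference inhibitor.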 The conditions noted are these: P. falciparum 3D7 crude extract, LDH APAD/NBT absorbance; at 2 µM; active compounds read high. On the technique in general: Counterscreens check selectivity or assay interference.
L-lactate dehydrogenase (Plasmodium falciparum (isolate CDC / Honduras)), sequence (Q27743 whole entry, looked up): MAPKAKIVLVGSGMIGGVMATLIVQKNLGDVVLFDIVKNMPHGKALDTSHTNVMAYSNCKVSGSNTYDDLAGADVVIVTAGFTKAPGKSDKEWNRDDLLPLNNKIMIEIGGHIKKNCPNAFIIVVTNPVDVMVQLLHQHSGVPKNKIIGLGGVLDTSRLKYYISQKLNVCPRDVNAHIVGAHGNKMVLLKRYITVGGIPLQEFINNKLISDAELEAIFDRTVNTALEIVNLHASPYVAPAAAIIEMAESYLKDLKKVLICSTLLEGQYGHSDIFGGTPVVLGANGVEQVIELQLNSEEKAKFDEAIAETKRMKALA

A short description of test [4]: inhibition of 3D7 malaria parasite growth – strain 3D7 (AID 2306).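 Further: 0% = DMSO wells and 100% = chloroquine plus artemisinin control wells.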 The conditions noted are these: P. falciparum 3D7 erythrocytic growth, LDH absorbance, 72 h; at 2 µM; active compounds read high.
The target of test [5] is Calcium-dependent protein kinase 1 (Plasmodium falciparum (isolate 3D7)) (UniProt P62344). The test is described as follows: PfCDPK1 kinase inhibitors, biochemical, TCAMS library (AID 1159585; cut-off not given, nearly all actives have IC50 up to about 0.98 µM;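 further: inhibitors leave more ATP so luminescence rises with inhibition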). The conditions noted are these: recombinant PfCDPK1, Kinase-Glo ATP depletion luminescence. In general terms: Kinase-Glo reads ATP consumption through a luciferase reaction.
Calcium-dependent protein kinase 1 (Plasmodium falciparum (isolate 3D7)), sequence (P62344 whole entry, looked up): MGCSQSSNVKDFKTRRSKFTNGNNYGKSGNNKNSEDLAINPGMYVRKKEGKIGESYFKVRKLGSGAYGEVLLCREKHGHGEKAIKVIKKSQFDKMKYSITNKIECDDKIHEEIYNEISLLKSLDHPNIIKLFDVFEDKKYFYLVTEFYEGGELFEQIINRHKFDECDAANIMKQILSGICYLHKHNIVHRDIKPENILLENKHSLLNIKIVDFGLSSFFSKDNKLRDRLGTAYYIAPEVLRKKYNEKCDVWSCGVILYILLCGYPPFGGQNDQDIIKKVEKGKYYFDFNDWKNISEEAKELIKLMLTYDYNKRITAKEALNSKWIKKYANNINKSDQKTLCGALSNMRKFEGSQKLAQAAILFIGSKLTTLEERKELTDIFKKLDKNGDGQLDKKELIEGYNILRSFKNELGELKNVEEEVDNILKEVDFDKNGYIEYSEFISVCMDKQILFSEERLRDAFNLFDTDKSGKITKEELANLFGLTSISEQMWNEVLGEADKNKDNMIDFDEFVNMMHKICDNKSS
Test [6] addresses Plasmodium falciparum protein kinase 6 (PK6, PF3D7_1337100) (UniProt Q8IDW1). In words: PfPK6 kinase inhibitors, biochemical, TCAMS library (AID 1159586). To be noted: recombinant PfPK6, Kinase-Glo ATP depletion luminescence.
Test [7] deals with Protein kinase 7 (PK7), Plasmodium falciparum 3D7 (PF3D7_0213400) (UniProt Q7YTF7). The test is described as follows: inhibition of Plasmodium PK7 catalytic activity – biochemical, TCAMS antimalarial set, Kinase-Glo luminescence (AID 1159587). The conditions noted are these: recombinant PfPK7, Kinase-Glo ATP depletion luminescence.
Protein kinase 7 (PK7), Plasmodium falciparum 3D7 (PF3D7_0213400), sequence (Q7YTF7 1-343): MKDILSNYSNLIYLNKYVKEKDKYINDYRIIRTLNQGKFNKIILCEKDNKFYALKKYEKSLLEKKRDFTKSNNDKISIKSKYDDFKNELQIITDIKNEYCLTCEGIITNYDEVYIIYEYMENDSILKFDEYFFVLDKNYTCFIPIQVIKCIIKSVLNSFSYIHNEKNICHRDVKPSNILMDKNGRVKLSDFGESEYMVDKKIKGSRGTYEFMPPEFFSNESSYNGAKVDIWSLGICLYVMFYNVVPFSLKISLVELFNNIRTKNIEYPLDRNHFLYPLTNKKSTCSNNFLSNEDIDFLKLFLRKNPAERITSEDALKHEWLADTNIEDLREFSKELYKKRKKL
The target of test [8] is Calcium-dependent protein kinase 4 (Plasmodium falciparum (isolate 3D7)) (UniProt Q8IBS5). In words: PfCDPK4 kinase inhibitors, biochemical, TCAMS library (AID 1159588; cut-off not given, nearly all actives have IC50 up to about 0.91 µM). To be noted: recombinant PfCDPK4, Kinase-Glo ATP depletion luminescence.
Calcium-dependent protein kinase 4 (Plasmodium falciparum (isolate 3D7)), sequence (Q8IBS5 whole entry, looked up): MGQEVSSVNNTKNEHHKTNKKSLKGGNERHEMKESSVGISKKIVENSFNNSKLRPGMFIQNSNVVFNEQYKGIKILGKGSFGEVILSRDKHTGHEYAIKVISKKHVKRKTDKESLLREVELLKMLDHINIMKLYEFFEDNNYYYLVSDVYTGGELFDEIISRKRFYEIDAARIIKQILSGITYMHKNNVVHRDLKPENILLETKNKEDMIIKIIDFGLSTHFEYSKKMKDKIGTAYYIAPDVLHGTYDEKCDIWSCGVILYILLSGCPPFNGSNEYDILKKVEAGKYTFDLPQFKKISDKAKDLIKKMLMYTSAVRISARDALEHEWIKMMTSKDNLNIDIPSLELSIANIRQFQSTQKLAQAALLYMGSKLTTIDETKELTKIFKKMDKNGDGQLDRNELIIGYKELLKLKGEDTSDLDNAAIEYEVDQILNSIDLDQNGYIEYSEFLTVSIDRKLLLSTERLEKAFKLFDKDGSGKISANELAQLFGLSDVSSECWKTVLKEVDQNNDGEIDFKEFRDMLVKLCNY

A number with no mark means an inactive call. For part of these data: Entries with a potency or affinity are not part of this list. Active and inactive are the calls of the source. Unless noted, how the calls were made is not given here.

Plasmodium falciparum protein kinase 6 (PK6, PF3D7_1337100), sequence (Q8IDW1 1-305): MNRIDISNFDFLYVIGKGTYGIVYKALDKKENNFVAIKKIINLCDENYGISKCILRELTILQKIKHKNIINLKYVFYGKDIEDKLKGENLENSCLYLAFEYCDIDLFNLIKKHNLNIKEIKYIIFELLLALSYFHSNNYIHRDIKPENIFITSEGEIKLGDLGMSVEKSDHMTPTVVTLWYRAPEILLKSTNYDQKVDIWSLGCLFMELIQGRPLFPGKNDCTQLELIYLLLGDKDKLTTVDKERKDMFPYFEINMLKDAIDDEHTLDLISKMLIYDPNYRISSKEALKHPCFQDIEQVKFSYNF

`CN1CCN(CC(=O)Nc2cccc(-c3ccc(-c4nc5ccc(C(F)(F)F)cc5[nH]4)cc3)c2)CC1`: the growth inhibition in test [1] was 94% (active); in test [4] it was 102% (active). Besides, the inhibition is 37% in test [2] and -3% in test [3]. Further, the outcome in test [5], in test [6], in test [7] and in test [8] was inactive.
In the case of `CC1(C)N=C(N)N=C(N)N1OCCCc1c(Cl)cccc1Cl`, the growth inhibition in test [1] is 97% (active); in test [4], 95% (active). For the same compound, the inhibition was 71% (active) in test [2] and 3% in test [3]. The result in test [5], in test [6], in test [7] and in test [8] was inactive.
On to `CCOc1cc(C2C(C(=O)OC(C)C)=C(C)NC3=C2C(=O)CC(c2ccc(Cl)cc2)C3)ccc1OC(C)=O` (centres undefined), for which the growth inhibition is 20% in test [1] and 90% (active) in test [4]. Moreover, the figures for the inhibition in test [2] and in test [3] were 16% and -3%, respectively. Further, the result in test [5], in test [6], in test [7] and in test [8] was inactive.
